Anthrax LF inh2: anthrax lethal factor protease inhibition | P15917 | multiplex microsphere protease cleavage assay, LF | inhibition, % at 10 µM | actives 0.12% (n = 360,000); further: plate controls were buffer without enzyme for full effect and enzyme alone for no effect
BoNT F protease: blocks Botulinum neurotoxin F light chain protease | inhibition, % at 10 µM | Multiplex microsphere protease cleavage assay, flow cytometry | actives 0.22% (n = 360,000) | AID 588497; in the data active means inhibition above about 35%, passing the limit was not always enough; inconclusive means no clear call, values can overlap the other calls; further: plate controls were buffer without enzyme for full effect and enzyme alone for no effect
BoNT-A LC inh2: BoNT A light chain protease inhibition; actives 0.17% (n = 360,000); multiplex microsphere protease substrate cleavage, flow cytometry; inhibition, % at 10 µM; further: plate controls were buffer without enzyme for full effect and enzyme alone for no effect
TcdB inh: inhibitors of Clostridioides difficile toxin B glycohydrolase. P18177. TcdB glycohydrolase enzymatic assay, plate reader. inhibition, % at 9.99 µM. actives 0.24% (n = 350,000); in the data active means inhibition above about 10%
Target sequence (P18177 whole entry, looked up): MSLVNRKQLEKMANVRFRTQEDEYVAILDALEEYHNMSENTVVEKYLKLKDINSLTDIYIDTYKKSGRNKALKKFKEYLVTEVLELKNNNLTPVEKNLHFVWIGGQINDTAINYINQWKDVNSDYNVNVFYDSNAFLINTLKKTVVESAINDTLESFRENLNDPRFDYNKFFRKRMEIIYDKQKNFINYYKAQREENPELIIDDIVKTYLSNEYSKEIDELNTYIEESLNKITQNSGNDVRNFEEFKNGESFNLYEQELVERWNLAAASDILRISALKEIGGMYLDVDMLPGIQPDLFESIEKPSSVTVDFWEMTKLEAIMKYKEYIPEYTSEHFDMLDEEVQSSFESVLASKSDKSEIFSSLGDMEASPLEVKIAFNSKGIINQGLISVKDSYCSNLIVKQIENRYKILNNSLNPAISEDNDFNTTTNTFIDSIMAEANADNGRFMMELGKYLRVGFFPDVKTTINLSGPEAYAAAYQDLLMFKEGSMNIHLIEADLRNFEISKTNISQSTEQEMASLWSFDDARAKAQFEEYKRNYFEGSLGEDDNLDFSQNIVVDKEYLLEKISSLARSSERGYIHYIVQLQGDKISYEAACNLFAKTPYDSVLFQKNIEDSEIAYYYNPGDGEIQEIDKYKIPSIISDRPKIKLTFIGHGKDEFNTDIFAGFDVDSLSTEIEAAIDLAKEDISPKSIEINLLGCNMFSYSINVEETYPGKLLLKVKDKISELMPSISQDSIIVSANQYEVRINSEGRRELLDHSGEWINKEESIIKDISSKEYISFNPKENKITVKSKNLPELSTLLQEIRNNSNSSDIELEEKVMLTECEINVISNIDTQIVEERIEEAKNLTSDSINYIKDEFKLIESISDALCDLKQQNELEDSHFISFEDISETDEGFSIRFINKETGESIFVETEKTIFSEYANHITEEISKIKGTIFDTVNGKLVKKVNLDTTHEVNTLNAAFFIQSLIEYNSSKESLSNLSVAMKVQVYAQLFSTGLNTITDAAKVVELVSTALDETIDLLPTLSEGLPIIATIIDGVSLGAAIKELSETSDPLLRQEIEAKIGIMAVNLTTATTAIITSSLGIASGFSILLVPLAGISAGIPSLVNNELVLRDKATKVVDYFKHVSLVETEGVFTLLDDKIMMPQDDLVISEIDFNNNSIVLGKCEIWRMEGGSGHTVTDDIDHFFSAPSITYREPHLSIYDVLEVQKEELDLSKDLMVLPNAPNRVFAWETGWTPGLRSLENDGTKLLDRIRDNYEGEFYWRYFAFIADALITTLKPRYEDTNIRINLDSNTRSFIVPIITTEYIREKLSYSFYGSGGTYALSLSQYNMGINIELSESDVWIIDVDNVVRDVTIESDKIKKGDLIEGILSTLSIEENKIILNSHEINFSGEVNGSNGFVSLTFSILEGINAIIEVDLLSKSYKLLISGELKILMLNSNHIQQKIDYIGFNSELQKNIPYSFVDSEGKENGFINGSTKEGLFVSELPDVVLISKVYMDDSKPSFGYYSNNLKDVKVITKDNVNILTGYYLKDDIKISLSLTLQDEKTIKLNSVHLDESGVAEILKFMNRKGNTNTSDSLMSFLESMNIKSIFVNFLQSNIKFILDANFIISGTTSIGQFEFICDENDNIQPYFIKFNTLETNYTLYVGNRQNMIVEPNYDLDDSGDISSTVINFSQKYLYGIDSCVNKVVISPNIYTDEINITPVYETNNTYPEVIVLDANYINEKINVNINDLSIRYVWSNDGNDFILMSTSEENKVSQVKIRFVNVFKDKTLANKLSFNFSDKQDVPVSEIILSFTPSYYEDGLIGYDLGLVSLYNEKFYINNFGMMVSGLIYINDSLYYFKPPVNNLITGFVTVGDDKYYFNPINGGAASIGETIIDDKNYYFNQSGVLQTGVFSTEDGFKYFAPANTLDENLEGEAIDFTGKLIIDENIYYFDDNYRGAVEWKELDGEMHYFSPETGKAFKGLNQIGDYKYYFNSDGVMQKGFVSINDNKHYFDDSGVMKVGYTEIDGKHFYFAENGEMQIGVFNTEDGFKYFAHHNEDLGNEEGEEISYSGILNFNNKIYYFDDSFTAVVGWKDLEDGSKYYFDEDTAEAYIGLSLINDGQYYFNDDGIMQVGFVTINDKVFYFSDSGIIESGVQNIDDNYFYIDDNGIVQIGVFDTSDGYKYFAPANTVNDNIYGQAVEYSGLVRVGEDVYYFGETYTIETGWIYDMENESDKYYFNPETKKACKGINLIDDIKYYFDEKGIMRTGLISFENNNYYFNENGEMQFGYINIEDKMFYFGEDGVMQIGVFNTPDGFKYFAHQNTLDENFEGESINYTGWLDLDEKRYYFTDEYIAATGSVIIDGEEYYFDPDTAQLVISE
Autofluor counter: counter-screen for toxin protease inhibitors: compound fluorescence; AID 624483; compound autofluorescence counterscreen, microsphere flow cytometry; hits give high values; actives 3.1% (n = 360,000); fluorescence intensity (test concentration not listed); in the data active means fluorescence intensity above about 16000; inconclusive means no clear call, values can overlap the other calls
* hit, by the source's call; ? = inconclusive; · = no result shown. Shown is part of a subset that was picked to be rich in hits. Unless noted, no stated cut-off is given here; in the data, active means inhibition above about 30%; inconclusive means no clear call, values can overlap the other calls; inactive means below that.

SMILES	Anthrax LF inh2	BoNT F protease	BoNT-A LC inh2	TcdB inh	Autofluor counter
CCOc1ccc(-c2cc(C(=O)NCCCn3ccnc3)c3ccccc3n2)cc1	-4	-1	-1	1	4109
CCc1ccccc1N=C1S/C(=C/c2ccccc2OCC(=O)N2CCOCC2)C(=O)N1C	-2	-4	0	·	2453
CCCNC(=O)C1(C)CCN(C(=O)C2(c3ccc(Cl)cc3)CCCC2)C1 (stereo unspecified)	1	2	0	0	3512
C[C@H]1CN([C@@H](C)CO)C(=O)c2cc(NC(=O)Cc3ccccc3)ccc2O[C@H]1CN(C)Cc1ccc(Cl)c(Cl)c1	·	·	·	0	·
CCN1CCN(C(=O)c2ccc3c(=O)n(C4CCCC4)c(=S)[nH]c3c2)CC1	-9	2	0	·	9141
CCN1/C(=C\c2ccc3cc(C)ccc3[n+]2CC)Sc2cc(C)c(C)cc21	-64	-82	42*	-4	7412
Cc1ccc(S(=O)(=O)Nc2cccc3c2O[C@H](CN(C)C(=O)Nc2ccc(F)cc2)[C@H](C)CN([C@H](C)CO)C3=O)cc1	·	·	·	1	·
Cc1noc(C)c1NC(=O)Nc1ccc2c(c1)C(=O)N([C@@H](C)CO)C[C@H](C)[C@@H](CN(C)S(=O)(=O)c1ccccc1)OCCCC[C@@H](C)O2	·	·	·	1	·
CCN1CCN(S(=O)(=O)c2ccc3[nH]c(=O)oc3c2)CC1	-4	6	0	19*	5042
C=CCc1cc(C=O)cc(OC)c1OCc1c(Cl)cccc1Cl	-2	-5	?	·	24171*
CNc1nc2c(c(=O)n(C)c(=O)n2C)n1Cc1ccccc1	-1	3	2	·	21814*
COC(=O)[C@H](Cc1ccccc1)NC(=O)N1CCCCC1C (stereo partly specified)	-1	-4	0	·	10036
CCOC(=O)N1CCN(C(=O)c2cccn3c(=O)c4sccc4nc23)CC1	-8	-3	?	·	22718*
COc1ccc2nc(NC(=S)N(C)C)sc2c1	-1	-4	-3	·	23623*
COc1cc(/C=N/NC2=NCCCCC2)ccc1O	-5	0	1	14*	5044
CSc1nnc(SCC(=O)NC(=O)c2ccccc2)s1	-2	-15	-3	-3	6714
CN1C(=O)c2cc(NC(=O)c3ccccc3Cl)ccc2OC[C@@H]2O[C@@H](CC(=O)O)CC[C@@H]21	·	·	·	1	·
C[C@H](CO)N1C[C@H](C)[C@@H](CN(C)C)Oc2cc(C#CC3CC3)ccc2S1(=O)=O	·	·	·	-8	·
CC(C(=O)Nc1ccc(Br)cc1C(=O)c1ccccc1)N1CCCCC1 (stereo unspecified)	-5	8	6	·	19761*
CCN(CC)S(=O)(=O)c1cccc(C(=O)NCCc2ccccc2)c1	-3	0	-3	1	16952*
CCc1c(C)nc2ncnn2c1N1CCC(C(=O)N2CCN(c3ccc(F)cc3)CC2)CC1	-1	-6	?	·	24650*
Nc1nnc(CC2=CCCCC2)s1	-9	-3	-2	·	22203*
C[C@H](CO)N1C[C@H](C)[C@H](CN(C)Cc2ccc(Oc3ccccc3)cc2)Oc2c(NC(=O)Nc3ccc(C(F)(F)F)cc3)cccc2C1=O	·	·	·	2	·
Cc1ccccc1-c1noc(C23CC4CC(CC(C4)C2)C3)n1	-6	-6	-2	·	21714*
Cc1oc(-c2cccc(Cl)c2)nc1CN1CCC(C(=O)NCc2cccnc2)CC1	-6	-2	1	·	22980*
SMILES	Anthrax LF inh2	BoNT F protease	BoNT-A LC inh2	TcdB inh	Autofluor counter
COc1ccc(NC(=O)C2(c3ccc(NC(=O)c4ccc(OC(C)=O)cc4)cc3)CCCC2)cc1	0	1	1	·	20395*
CCOc1cccc(NC(=O)CSc2nc(C)c3c(c2C#N)CCCC3)c1	-3	-6	-1	·	4532
O=C1CC(N2CCN(c3nc4ccccc4s3)CC2)C(=O)N1c1cccc(F)c1 (stereo unspecified)	-8	-1	-2	·	23609*
O=C(c1ccc(F)cc1)N1CC(=O)N2[C@H](CO)[C@@H](c3ccc(C#CC4CCCCC4)cc3)[C@H]2C1	·	·	·	1	·
CC(=NCc1ccco1)c1c(O)n(C)c(=O)n(C)c1=O	-1	3	1	·	21713*
O=C(CC1CC1)Nc1ccc2c(c1)[C@H]1C[C@@H](CC(=O)N3CCCCC3)O[C@H](CO)[C@H]1O2	·	·	·	1	·
CCC(=O)N1CC2(C1)CN(Cc1ccc3c(c1)OCO3)[C@H](CO)c1c2c2ccc(OC)cc2n1C	·	·	·	0	·
CC1CCCC(C)N1CCNC(=O)Nc1ccc(Cl)cc1 (stereo unspecified)	-7	3	3	·	22625*
CC1CC(=O)c2cnc(Nc3ccccc3)nc2C1 (stereo unspecified)	0	4	3	3	22489*
O=C(c1ccc(Cl)c(Cl)c1)c1cnc(Nc2ccccc2)s1	-1	-1	0	·	16510*
O=C(c1ccco1)N(CCC(c1ccccc1)c1ccco1)Cc1ccc(F)cc1 (stereo unspecified)	-2	0	0	0	16623*
c1ccc2c3c(cc(N4CCOCC4)c2c1)OC1(N2CCOCC2)CCCCC1O3 (stereo unspecified)	2	36*	4	1	4432
CCCN(C)C[C@H]1OCCCC[C@@H](C)Oc2ccc(NC(=O)Nc3ccc(C(F)(F)F)cc3)cc2C(=O)N([C@H](C)CO)C[C@H]1C	·	·	·	-2	·
COc1ccccc1CNC(=O)C1CCC(=O)N1C(C)C (stereo unspecified)	5	-6	-4	0	3705
O=C(Nc1sc2c(c1C(=O)O)CCCC2)c1ccc(Cl)cc1	16	9	1	12*	3962
C=CCOc1c(Br)cc(CNc2ccc(NC(=O)C(C)C)c(OC)c2)cc1OC	-9	5	?	·	20313*
COc1cccc(C(=O)Nc2ccc(-n3nncc3C(C)(C)C)cc2)c1	4	-2	0	1	3967
CCOC(=O)c1nnn(-c2nonc2N)c1-c1ccccc1Cl	-2	1	0	16*	4241
Cc1nc(NC(=O)c2ccccc2)sc1-c1csc(NCCc2ccccc2)n1	2	2	4	·	25254*
COc1ccccc1-c1cnc2c(c1)C(=O)N([C@@H](C)CO)C[C@H](C)[C@@H](CN(C)C)O2	·	·	·	0	·
O=C(Nc1ccc(Cl)cc1)N1CCOCC1	24	?	0	0	3972
COc1ccc(C(CC(=O)O)NC(=O)c2cccs2)cc1 (stereo unspecified)	-7	-6	-2	·	16500*
C[C@@H]1CN([C@@H](C)CO)C(=O)c2cccc(NS(=O)(=O)c3cccs3)c2O[C@H]1CN(C)CC1CCCCC1	·	·	·	1	·
Cc1ccc(-c2nc(NC(=O)CSc3nnc(C)s3)ns2)cc1	-6	1	0	1	4540
C[C@@H]1CN([C@H](C)CO)C(=O)Cc2cc(NC(=O)c3ccncc3)ccc2O[C@H]1CN(C)C(=O)Nc1ccccc1	·	·	·	0	·
SMILES	Anthrax LF inh2	BoNT F protease	BoNT-A LC inh2	TcdB inh	Autofluor counter
COC(=O)c1[nH]c2ccccc2c1NS(=O)(=O)c1ccc(F)c(C)c1	-3	-2	0	·	16616*
COc1cc2c(C(=O)N3CCN(C)CC3)c(C)oc2cc1Br	0	0	0	·	19992*
C[C@H]1CCCCO[C@@H](CN(C)C)[C@@H](C)CN([C@@H](C)CO)C(=O)c2cc(NS(=O)(=O)c3ccc(F)cc3)ccc2O1	·	·	·	-2	·
COc1ccc(CCN(C)C(=O)c2ccc(OCC(=O)N3CCOCC3)c(OC)c2)cc1OC	5	4	3	0	?
Cc1ccc(C(=O)Nc2nc3ccc(S(C)(=O)=O)cc3s2)s1	-1	3	2	·	21772*
Cc1cccc(C)c1NC(=O)CCN1C(=O)C2C3CCC(C3)C2C1=O (stereo unspecified)	-2	-3	-3	·	24501*
O=C(C[C@@H]1C=C[C@H](NS(=O)(=O)c2ccccc2)[C@@H](CO)O1)N1CCc2ccccc2C1	·	·	·	0	·
